This is an account of results in PubChem BioAssay.

Unmarked numbers belong to inactive results. No rule for the calls is given here.

For the experiment, the target named is Pantothenate synthetase (Mycobacterium tuberculosis (strain ATCC 25618 / H37Rv)) (UniProt P9WIL5). Briefly: Recombinant Mtb pantothenate synthetase (PanC) inhibitors, coupled enzyme, confirmatory (AID 375).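 Also: 0% = full reaction with vehicle and 100% = no enzyme background.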 The settings on record: coupled enzyme assay; at 10 µM, active compounds read high.
Pantothenate synthetase (Mycobacterium tuberculosis (strain ATCC 25618 / H37Rv)), sequence (P9WIL5 whole entry, looked up): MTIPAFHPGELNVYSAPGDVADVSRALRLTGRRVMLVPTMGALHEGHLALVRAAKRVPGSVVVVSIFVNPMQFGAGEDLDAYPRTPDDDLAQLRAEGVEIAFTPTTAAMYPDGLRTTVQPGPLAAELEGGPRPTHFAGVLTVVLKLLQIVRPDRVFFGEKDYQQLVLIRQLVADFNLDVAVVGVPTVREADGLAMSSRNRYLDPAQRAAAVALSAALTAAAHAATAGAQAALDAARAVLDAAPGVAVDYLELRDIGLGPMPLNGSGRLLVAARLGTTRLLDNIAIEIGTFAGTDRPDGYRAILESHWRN
Regarding `COC(=O)c1ccccc1NC(=O)COc1ccc(S(=O)(=O)N2CCCC2)cc1C`, the inhibition (commonly the relative decrease from the control value, in per cent) was 0%.

Consider `O=C1C2C3C=CC(C3)C2C(=O)N1Cc1ccccc1` (stereo not given), for which the inhibition is 6%.

Take `COC(=O)c1c(C(=O)OC)n(CCCN)c2ccc(C)cc12`: the inhibition is 9%.

Take `Nc1cc(N)nc(SCc2ccccc2)n1`: the inhibition is 0%.

`CC(C)CN(CC(C)C)C(=O)CS(=O)(=O)Cc1ccccc1`: the inhibition is 0%.

For the molecule `CCCCN(CCCC)CCCNC(=O)CC1Oc2ccc(C)cc2NC1=O` (stereo not given), the inhibition is 3%.

Turning to `CCn1cc(C(=O)O)c(=O)c2ccc(C)nc21`, the inhibition is 0%.

For `CCN1C(=O)c2cccc3c(NC(=O)c4ccc(S(=O)(=O)N(C)C)cc4)ccc1c23`, the inhibition was 1%.

Turning to `CCn1nnc(NC(=O)c2ccccc2Br)n1`, the inhibition is 0%.

Turning to `OC(CN1CCOCC1)Cn1c(-c2cccc(Cl)c2)nc2ccccc21` (stereo not given), the inhibition is 4%.

In the case of `Cc1nn(-c2ccccc2)c(Cl)c1C(=O)NCC(=O)O`, the inhibition is 0%.

Consider `COCCNC(=O)c1cc(-c2cccs2)on1`, for which the inhibition was 0%.

On to `COc1ccc(Cl)c(NCCC(=O)O)c1`, for which the inhibition is 0%.

Regarding `Cc1cc(/C=N/n2cnnc2)c(C)n1-c1ccc(Cl)cc1Cl`, the inhibition is 1%.

Turning to `Cc1cc(=O)n(C)c(=O)n1CCCNc1ccccc1`, the inhibition was 2%.

`CN1CCc2c(sc3c2c(=O)n(-c2cccc(Cl)c2)c2nncn32)C1`: the inhibition was 0%.

Take `CCN(CC)CCOC(=O)C1(c2ccc(OC)c(OC)c2)CCCC1`: the inhibition is 12%.

In the case of `COc1ccccc1N1CCN(C(=O)CN(Cc2ccc(Cl)cc2)S(C)(=O)=O)CC1`, the inhibition was 3%.

For the molecule `Cc1cccc(Cn2c(=O)n(Cc3ccco3)c(=O)c3ccccc32)c1`, the inhibition was 0%.

For `CC(=O)NC1=NC(=O)/C(=C/N2CCCCC2)S1`, the inhibition is 8%.

On to `COc1ccc(OC)c(Nc2nc(-c3cccs3)cs2)c1`, for which the inhibition is 0%.

In the case of `O=C(O)C1C2CCC(O2)C1C(=O)NCCC1=CCCCC1` (stereo not given), the inhibition is 3%.

Take `Cc1[nH]c(=O)[nH]c(=O)c1S(=O)(=O)N(C)Cc1ccccc1`: the inhibition is 0%.

With `O=C(Nc1nc(-c2cccs2)cs1)c1cccc(S(=O)(=O)N2CCCCC2)c1`, the inhibition was 0%.

Regarding `Cc1cccc(NC(=O)c2cnc3sccn3c2=O)n1`, the inhibition is 4%.

On to `O=C(CSc1nnc(-c2ccccc2Br)o1)Nc1cccc2ccccc12`, for which the inhibition was 2%.

Turning to `Cc1cccc(N(CC(N)=O)S(C)(=O)=O)c1C`, the inhibition was 0%.

As for `CC(C)OP(=O)(c1ccc(N(C)C)cc1)C(O)c1ccccc1F` (stereo not given), the inhibition is 0%.

For the molecule `COc1ccccc1-c1cc2nc(C)c(CCC(=O)NCc3ccco3)c(C)n2n1`, the inhibition was 0%.

`CCOC(=O)C(NC(=O)OC(C)C)(Nc1nccs1)C(F)(F)F` (stereo not given): the inhibition is 2%.

Take `C=CCn1c(SCc2ccc3nonc3c2)nnc1-c1cccs1`: the inhibition was 7%.

Turning to `CCOc1ccc(C(=O)Nc2cc(C)on2)cc1OCC`, the inhibition was 6%.

For `O=C(c1ccc(Br)o1)N1CCN(c2ccc3nnc(-c4ccccc4)n3n2)CC1`, the inhibition is 1%.

For `COCCN(CC(=O)NCc1ccccc1)C(=O)CCC(=O)Nc1ccccn1`, the inhibition is 0%.

Take `Cc1ccc(NC(=O)c2ccco2)c(NC(=O)CN2C(=O)c3ccccc3C2=O)c1`: the inhibition is 7%.

Take `CC(=O)Nc1ccc(OC(=O)c2cccnc2)cc1`: the inhibition was 0%.

Take `CCCCOc1ccc(-c2ncc(C(=O)OCC)c(N)n2)cc1`: the inhibition is 11%.

For `CC(Sc1nnnn1C)C(=O)Nc1ccc(Oc2ccccc2)cc1` (stereo not given), the inhibition was 0%.

Regarding `O=C(Nc1ccncc1)c1cncc(Br)c1`, the inhibition is 0%.

As for `CCOC(=O)c1c(C)n(C)c2ccc(O)c(S(=O)(=O)c3ccccc3)c12`, the inhibition is 9%.
